Experimental data published in article PMC4336329 (PLoS ONE, 2015).
Among all 310,000 compounds or so, about 2,200 (0.71%) showed an effect of 50% or more. The effect is printed as a negative number. For the sample, strong results were picked, then their nearest neighbours and some compounds at random.

target: human ether-à-go-go-related gene (hERG) potassium channel (human, UniProt Q12809); assay: primary screen, population patch clamp on CHO cells stably expressing hERG; higher = less effect of the substance
Sequence (Q12809 whole entry, looked up): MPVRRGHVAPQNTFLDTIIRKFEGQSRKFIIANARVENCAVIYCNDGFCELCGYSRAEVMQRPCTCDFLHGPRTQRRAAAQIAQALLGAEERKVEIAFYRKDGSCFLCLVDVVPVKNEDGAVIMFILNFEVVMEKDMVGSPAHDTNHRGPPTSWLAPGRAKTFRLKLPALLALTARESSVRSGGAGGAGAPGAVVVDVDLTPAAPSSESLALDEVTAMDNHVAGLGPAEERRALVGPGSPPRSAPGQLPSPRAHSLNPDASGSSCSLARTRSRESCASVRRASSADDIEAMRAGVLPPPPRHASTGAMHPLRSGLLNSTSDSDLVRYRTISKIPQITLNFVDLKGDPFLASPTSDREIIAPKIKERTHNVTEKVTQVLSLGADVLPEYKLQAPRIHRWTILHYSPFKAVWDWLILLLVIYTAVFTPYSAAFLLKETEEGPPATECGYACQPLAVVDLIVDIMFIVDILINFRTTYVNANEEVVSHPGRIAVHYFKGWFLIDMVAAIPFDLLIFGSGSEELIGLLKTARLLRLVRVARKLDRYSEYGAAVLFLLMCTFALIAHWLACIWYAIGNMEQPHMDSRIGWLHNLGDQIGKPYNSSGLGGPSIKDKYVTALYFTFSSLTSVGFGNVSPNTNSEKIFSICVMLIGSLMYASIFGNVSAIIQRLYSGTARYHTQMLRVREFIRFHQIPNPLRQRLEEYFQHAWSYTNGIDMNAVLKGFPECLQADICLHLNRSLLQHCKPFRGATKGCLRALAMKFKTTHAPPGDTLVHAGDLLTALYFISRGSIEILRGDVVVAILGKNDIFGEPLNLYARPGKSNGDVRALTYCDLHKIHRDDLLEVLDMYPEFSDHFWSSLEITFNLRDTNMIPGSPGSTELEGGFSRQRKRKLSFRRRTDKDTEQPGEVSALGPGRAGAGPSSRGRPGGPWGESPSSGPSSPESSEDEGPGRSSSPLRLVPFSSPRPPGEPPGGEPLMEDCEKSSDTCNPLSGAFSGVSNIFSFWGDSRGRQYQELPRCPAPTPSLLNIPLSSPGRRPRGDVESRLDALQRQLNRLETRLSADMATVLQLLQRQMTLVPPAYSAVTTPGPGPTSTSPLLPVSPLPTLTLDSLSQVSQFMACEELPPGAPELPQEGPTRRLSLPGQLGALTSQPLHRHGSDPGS

Row | SMILES | hERG current change (%, negative = inhibition) at 1uM
1 | CCN(CC(=O)NCc1cccs1)C(=O)c1ccc(-c2ccccc2F)o1 | -7.69%
2 | Cc1cc(C)cc(NC(=O)CN2CCC(NC(=O)c3cccc(F)c3)CC2)c1 | 4.29%
3 | CCCCCCCn1c2c(c(=N)c3ccccc31)CCC2.I | -89.6%
4 | COCCNC(=S)N(Cc1cccs1)Cc1cc2cccc(C)c2[nH]c1=O | 15.9%
5 | CC(C)c1ccc(N(CC(=O)N2CCN(Cc3ccccc3)CC2)S(C)(=O)=O)cc1 | 7.12%
6 | COc1ccc(/C=C/CN2CCC(n3nccc3NC(=O)C3CCCC3)CC2)cc1 | -92.1%
7 | Cc1cccc(NC(=O)CN2C(=O)/C(=C3\SC(=S)N(CC4CCCO4)C3=O)c3ccccc32)c1 (centres unmarked) | 17.1%
8 | COc1ccc(C(=O)NCCc2ccc(C)cc2)cc1OC1CCN(C(C)=O)CC1 | 9.4%
9 | CN(C)CCCN(C(=O)COc1ccc(Cl)cc1)c1nc2ccc(F)cc2s1.Cl | 8.45%
10 | O=C(NCc1ccc2c(c1)OCO2)c1cnc2ccccn2c1=O | 5.17%
11 | COc1ccc(C(=O)C2CCCN(Cc3ccc(C)s3)C2)cc1OC (centres unmarked) | -32.5%
12 | O=C(NCc1cccnc1)c1ccc(-c2cccc(Cl)c2Cl)o1 | 5.38%
13 | COc1c2c(cc3oc(=O)c4c5ccc(O)cc5oc4c13)OC(C)(C)CC2 | 17.1%
14 | O=C(CN1CCN(C(=O)C2COc3ccccc3O2)CC1)Nc1ccc(F)cc1 (centres unmarked) | -63.5%
15 | COc1ccccc1NC(=O)N1CCCC1C(=O)Nc1ccc2c(c1)OCO2 (centres unmarked) | 2.76%
16 | Cc1ccc(C(=O)N/C(=C\c2cccc([N+](=O)[O-])c2)C(=O)NCc2ccncc2)cc1 | -65.3%
17 | Cc1ccc(C(=O)C2CCN(CC(=O)N3CCN(c4ccc(F)cc4)CC3)CC2)cc1 | -66.5%
18 | CCOc1ccccc1Nc1nc(N)nc(CN2CCCCC2C)n1 (centres unmarked) | -9.01%
19 | COc1cc(CN2CCC(CO)(CCOc3ccccc3)CC2)cc(OC)c1 | -8.26%

Row | SMILES | hERG current change (%, negative = inhibition) at 1uM
20 | COc1ccc(Cn2c(=N)c(C(=O)NC3CCCCC3)cc3c(=O)n4ccccc4nc32)cc1 | -5.89%
21 | Cc1cccc(/C=N/n2c(-c3ccccn3)n[nH]c2=S)c1 | 14.4%
22 | Nc1nc(CN2CCN(c3ccccc3)CC2)nc(Nc2ccc(Cl)cc2)n1 | -44.8%
23 | Cc1cccn2c(=O)c3cc(C(=O)NCc4cccnc4)c(=N)n(C(C)C)c3nc12 | -67.3%
24 | CC(=O)O.NCC(c1ccco1)c1c[nH]c2ccccc12 (centres unmarked) | 12.2%
25 | O=C1CC2(CCN(C(=O)c3cccc(Cl)c3)CC2)Oc2ccccc21 | -46.6%
26 | O=C1C2CCCCN2C(=O)N1CCCN1CCN(c2ccc(F)cc2)CC1 (centres unmarked) | -3.12%
27 | O=C(Nc1c(C(=O)N2CCC(N3CCCCC3)CC2)oc2ccccc12)c1ccc(F)cc1 | -47.7%
28 | CCOC(=O)CC1C(=O)NCCN1S(=O)(=O)c1ccc(Br)cc1 (centres unmarked) | 6.26%
29 | CCN(CC(=O)Nc1ccc(NC(C)=O)cc1)C(=O)c1sc2nc3n(c(=O)c2c1C)CCC3 | 10.2%
30 | CC(C)(C)c1ccc(C(=O)NN2C(=O)CSC2=S)cc1 | 12.1%
31 | COC(=O)c1ccc(Cn2cnc3c(cnn3-c3ccc(C)c(C)c3)c2=O)o1 | 7.86%
32 | CCCCCCCNC(=O)C1(CC2CC(c3cccc(Br)c3)=NO2)CCN(C(=O)OC(C)(C)C)CC1 (centres unmarked) | 4.2%
33 | CC(C)c1csc(CN2CCN(Cc3ccc(F)cc3)C(CCO)C2)n1 (centres unmarked) | -4.26%
34 | O=C(c1ccc2c(c1)OCO2)C1CCCN(Cc2ccccn2)C1 (centres unmarked) | -13%
35 | CC[C@]12CCCN3CCc4c(n(c5ccccc45)C(=O)C1)[C@@H]32 | -70.5%
36 | Br.O=C(CN1C2=NCCCN2c2ccccc21)c1cccc(Br)c1 | -28.6%
37 | COc1ccc(C[C@@H]2CN3C(=NC[C@@H]3C)N2C[C@H](C)NC(=O)CCC2CCCCC2)cc1 | -20.8%
38 | CN1N=C(C(=O)NC2CCCc3c2cnn3-c2ccc(F)cc2F)CCC1=O (centres unmarked) | 6.91%

Row | SMILES | hERG current change (%, negative = inhibition) at 1uM
39 | CCOc1ccc(NC(=S)NCCCN2CCN(c3ccc(OC)cc3)CC2)cc1 | -29.3%
40 | Cc1c(CN(C)C(=O)c2nn(C)cc2[N+](=O)[O-])cnn1C | 10.8%
41 | CCCS(=O)(=O)c1c(S(=O)(=O)CCC)c2cnccn2c1C(=O)c1ccc(CC)cc1 | 0.628%
42 | O=C(c1ccc2c(=O)n(Cc3ccccc3Cl)c(=S)[nH]c2c1)N1CCOCC1 | 13%
43 | CCOC(=O)c1c(C)[nH]c(C)c1C(=O)CSc1nc2ccccc2[nH]1 | 13.8%
44 | NC(=O)CSc1nnc(Cc2csc(Nc3ccc(F)cc3)n2)n1Cc1ccccc1 | 11.5%
45 | CCN(CC(=O)Nc1c(F)cccc1F)C(=O)c1ccc2ncsc2c1 | 12.3%
46 | CC(C)Oc1cccc(C(=O)C2CCCN(C(=O)CCc3cnn(C)c3)C2)c1 (centres unmarked) | 10.7%
47 | COc1ccc(CN2CCNC(=O)C2CC(=O)NCCc2nc(C)c3c(n2)CCC3)cc1C (centres unmarked) | 32.9%
48 | Clc1cccc(CSc2nnc(-c3cccnc3)n2Cc2ccco2)c1 | -61%
49 | O=C(Cn1c(=O)cnc2ccccc21)N1CCN(S(=O)(=O)c2ccccc2Br)CC1 | 36.9%
50 | CCOC(=O)C1(CCOc2ccccc2)CCN(Cc2cc(OC)c(O)c(OC)c2)CC1 | -66.6%
51 | CC(=O)Nc1ccc(OS(=O)(=O)c2ccc(Cl)cc2)cc1 | -1.62%
52 | COCC1CCN(Cc2cn[nH]c2-c2ccc(OC)c(F)c2)C1 (centres unmarked) | 3.17%
53 | CC(C)C[NH+]=c1cc(-c2ccccc2)oc2ccc(Cl)cc12.F[B-](F)(F)F | -81.1%
54 | O=C(CN1CCCC1=O)NC1C2CC3CC(C2)CC1C3 (centres unmarked) | 9.69%
55 | COc1ccc(CCC(=O)Nc2nc3ccccc3[nH]2)cc1OC | -51.1%
56 | C=C(C)CSc1nc(N)c2c(C)c(C)sc2n1 | 10.3%
